Values without a mark were called inactive.
Experiment: ATP-based viability of Huh7 replicon cells – cell-based, CellTiter-Glo luminescence, basal, 48 h, cytotoxicity control for HCV replication inhibitor project, primary screen (AID 1143);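 note: Huh7 hepatoma cells carrying a hepatitis C replication reporter with no stimulus; test concentration not given here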
Conditions: higher = more signal, called active from +8 up or from −8 down
Compound `NCCCCCNC(=O)[C@@H]1C[C@@H]2C(=O)N3CCC[C@H]3C(=O)N2[C@@H]1c1cccc(OCCO)c1` has a z-score of 0.902. Work on `C=CC[C@]1(C(=O)NCc2ccccc2)N=C(c2ccc(OCCCO)cc2)O[C@H]1c1ccccc1` yielded a z-score of -4.19. `COCCOC(=O)N1C(=O)[C@@]2(c3cc(C#CCNC(N)=O)ccc31)[C@H](c1ccc(O)cc1)N1[C@H](c3ccccc3)[C@H](c3ccccc3)OC(=O)[C@H]1[C@@H]2C(=O)N1CCCCCCC1` gave a z-score of -0.446. Work on `O=C1[C@H]2[C@H]3[C@H](O)[C@H](O)CC(=NO[C@@H]4O[C@H](CO)[C@@H](O)[C@H](O)[C@H]4O)[C@@H]3CC[C@H]2C(=O)N1Cc1ccc2c(c1)OCO2` yielded a z-score of 0.548. `O=C1[C@H]2[C@H]3[C@H](O)[C@H](O)CC(=NOCc4ccccc4)[C@@H]3CC[C@H]2C(=O)N1C1CCCCC1` showed a z-score of -0.48. Work on `O=C1[C@H]2[C@H]3[C@H](O)[C@H](O)CC(=NO[C@@H]4O[C@H](CO)[C@@H](O)[C@H](O)[C@H]4O)[C@H]3CC[C@H]2C(=O)N1Cc1ccc2c(c1)OCO2` yielded a z-score of -0.402. In the case of `O=C(NN=C1C[C@@H](O)[C@@H](O)[C@@H]2[C@@H]3C(=O)N(c4cccc(Oc5ccccc5)c4)C(=O)[C@@H]3CC[C@H]12)OCc1ccccc1`, the z-score is reported as -1.24. For `CC(C)CON=C1C[C@@H](O)[C@@H](O)[C@@H]2[C@@H]3C(=O)N([C@@H](C)c4ccccc4)C(=O)[C@@H]3CC[C@H]12`, the z-score was -0.544. `CC(=O)O[C@H]1C2=C(C(=O)[C@@H]3O[C@@H]31)[C@H]1C(C)O[C@@H]2[C@@]23C(=O)[C@@H]4O[C@@H]4[C@@H](O)C2=CO[C@H](C)[C@@H]13` (some centres undefined) gave a z-score of -1.6.
